Source: PubChem BioAssay AID1159580 (chemical genetic matrix, 2015)
Out of some 5,500 compounds screened, about 2,000 (36%) were called active. Inconclusive results (about 18%) are left out. No stated cut-off is given here; in the data, active means normalized growth mostly below about 0.91 (no sharp cut-off); inconclusive means no clear call, values can overlap the other calls; inactive means mostly above about 0.92. This is one part of the list.

Assay: chemical genetic growth profiling, strain panel (AID 1159580);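 further: tested at 20 µM; growth read once vehicle control cultures reached saturation at 30 °C; 1 = growth at the plate median or of vehicle wells; lower values mean less growth of the strain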
Settings: S. cerevisiae deletion strains, growth OD
[1] = locus YHR030C, strain SLT2, active compounds read low
[2] = locus YHR079C, strain IRE1, active compounds read low
[3] = locus YJL095W, strain BCK1, active compounds read low
[4] = locus YJR066W, strain TOR1, active compounds read low
[5] = locus YLR113W, strain HOG1, active compounds read low
[6] = locus YNL183C, strain NPR1, active compounds read low
[7] = locus YOR231W, strain MKK1, active compounds read low
[8] = locus YPL256C, strain CLN2, active compounds read low

Measured: normalized growth

CCCCOC(=O)c1ccc(O)cc1
inactive: [2] 0.879 | [3] 0.895 | [4] 0.934 | [6] 0.892 | [7] 0.951
active: [1] 0.854 | [5] 0.768 | [8] 0.799

CCOC(=O)c1ccc(O)cc1
inactive: locus YAL021C, strain ccr4, active compounds read low 1.03 | locus YAL026C, strain drs2, active compounds read low 1.02 | locus YAL030W, strain snc1, active compounds read low 1.01 | locus YBL061C, strain skt5, active compounds read low 1.01 | locus YBR009C, strain hhf1, active compounds read low 0.999 | locus YBR023C, strain chs3, active compounds read low 1.01 | locus YBR171W, strain sec66, active compounds read low 1.01 | locus YBR231C, strain swc5, active compounds read low 1.02 | locus YBR279W, strain paf1, active compounds read low 1.02 | locus YCL011C, strain gbp2, active compounds read low 1 | locus YCL016C, strain dcc1, active compounds read low 1 | locus YCL061C, strain MRC1, active compounds read low 1.01 | locus YCL069W, strain vba3, active compounds read low 1.01 | locus YCR088W, strain abp1, active compounds read low 1.01 | locus YDL005C, strain med2, active compounds read low 1.02 | locus YDL040C, strain nat1, active compounds read low 1.01 | locus YDR001C, strain nth1, active compounds read low 1.01 | locus YDR069C, strain doa4, active compounds read low 1.02 | locus YDR137W, strain rgp1, active compounds read low 1.03 | locus YDR159W, strain sac3, active compounds read low 0.994 | locus YDR195W, strain ref2 1.06 | locus YDR297W, strain sur2, active compounds read low 1.02 | locus YDR334W, strain swr1, active compounds read low 1.02 | locus YDR335W, strain msn5, active compounds read low 1.01 | locus YDR392W, strain spt3, active compounds read low 0.941 | locus YEL003W, strain gim4, active compounds read low 1.02 | locus YEL037C, strain rad23, active compounds read low 1.02 | locus YEL061C, strain CIN8 (second series), active compounds read low 1.01 | locus YER015W, strain faa2, active compounds read low 1.02 | locus YER016W, strain bim1, active compounds read low 1 | locus YER111C, strain swi4, active compounds read low 1.01 | locus YER155C, strain BEM2 (second series), active compounds read low 0.975 | locus YFR010W, strain ubp6, active compounds read low 1.01 | locus YGL167C, strain pmr1, active compounds read low 1.01 | locus YGL173C, strain kem1, active compounds read low 1.02 | locus YGL227W, strain vid30, active compounds read low 1.01 | locus YGL240W, strain doc1, active compounds read low 0.985 | locus YGL253W, strain hxk2, active compounds read low 1.01 | locus YHR013C, strain ard1, active compounds read low 1.05 | locus YHR027C, strain rpn1, active compounds read low 1.01 | [1] 1.02 | [2] 1.01 | locus YHR142W, strain chs7, active compounds read low 1.01 | locus YJL092W, strain hpr5, active compounds read low 1.02 | locus YJL095W, strain BCK1 (second series), active compounds read low 1 | [3] 1.01 | locus YJL115W, strain asf1, active compounds read low 1.03 | locus YJL129C, strain trk1, active compounds read low 1.03 | locus YJL154C, strain vps35, active compounds read low 1.01 | locus YJL164C, strain tpk1, active compounds read low 0.995 | locus YJL166W, strain qcr8, active compounds read low 0.997 | locus YJL187C, strain SWE1, active compounds read low 1.02 | [4] 0.958 | locus YKL160W, strain elf1, active compounds read low 1 | locus YKR026C, strain gcn3, active compounds read low 0.995 | locus YKR091W, strain srl3, active compounds read low 1.01 | locus YLL001W, strain dnm1, active compounds read low 0.989 | locus YLL026W, active compounds read low 1.01 | locus YLL041C, strain sdh2, active compounds read low 1.01 | locus YLR027C, strain aat2, active compounds read low 1 | [5] 0.966 | locus YLR221C, strain rsa3, active compounds read low 0.999 | locus YLR258W, strain gsy2, active compounds read low 1.01 | locus YLR262C, strain YPT6 (second series), active compounds read low 1.03 | locus YLR320W, strain mms22, active compounds read low 0.992 | locus YLR342W, strain FKS1, active compounds read low 1.02 | locus YLR357W, strain rsc2, active compounds read low 1.03 | locus YLR370C, strain arc18, active compounds read low 1.01 | locus YLR384C, strain iki3, active compounds read low 1.02 | locus YML120C, strain ndi1, active compounds read low 0.998 | locus YMR058W, strain fet3, active compounds read low 1.02 | locus YMR125W, strain sto1, active compounds read low 1.03 | locus YMR129W, active compounds read low 1.02 | locus YMR205C, strain PFK2, active compounds read low 1.02 | locus YMR231W, strain pep5, active compounds read low 1.02 | locus YNL071W, strain lat1, active compounds read low 1.01 | [6] 0.962 | locus YNL209W, strain ssb2, active compounds read low 1.02 | locus YNL248C, strain rpa49, active compounds read low 1.02 | locus YNL322C, strain KRE1 (second series), active compounds read low 1.01 | locus YNR049C, strain mso1, active compounds read low 1.01 | locus YOR001W, strain rrp6, active compounds read low 1.01 | locus YOR070C, strain gyp1, active compounds read low 1.01 | locus YOR080W, strain dia2, active compounds read low 1.02 | locus YOR083W, strain WHI5, active compounds read low 1 | locus YOR106W, strain vam3, active compounds read low 1.02 | [7] 1 | locus YOR265W, strain rbl2, active compounds read low 1.01 | locus YOR270C, strain vph1, active compounds read low 0.988 | locus YOR290C, strain snf2, active compounds read low 0.975 | locus YPL051W, strain arl3, active compounds read low 0.998 | locus YPL078C, strain atp4, active compounds read low 1 | locus YPL106C, strain sse1, active compounds read low 1 | locus YPL240C, strain hsp82, active compounds read low 1.01 | [8] 1.01
